# Source: PubChem
# Tau FP inhib – tau fibrillization inhibition (FP); P10636; K18 P301L tau heparin fibrillization, Alexa594 FP, 6 h; Potency, µM (doses to about 57.7 µM), without a hit: at the top dose activity, negative = inhibition, actives largely listed as inhibitors; 280,000 compounds, 0.39% hits; note: nearly all actives have a fitted effect of over 55% in size
# Target sequence (P10636 561-689 P618L limits assumed): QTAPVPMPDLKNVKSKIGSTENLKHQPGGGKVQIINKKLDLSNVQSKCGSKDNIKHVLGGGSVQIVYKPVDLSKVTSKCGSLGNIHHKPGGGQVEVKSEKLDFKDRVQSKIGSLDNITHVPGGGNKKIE
#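 Quantitative HTS format: compounds meet 15 uM recombinant K18 P301L tau and Alexa 594-tau tracer in 100 mM sodium acetate pH 7; 20 uM heparin triggers fibrillization at 37 C over 6 hr; FP gives the signal.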
# Sfp inh – blocks B. subtilis Sfp PPTase activity. Potency, µM, for inactives: largest response in the series, negative = inhibition, actives largely listed as inhibitors. Q9F4F7. Biochemical Sfp PPTase activity, qHTS. 310,000 compounds, 3.5% hits;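 note: the enzyme is Sfp with the accession as filed and its product quenches rhodamine fluorescence; 0% = enzyme reaction without inhibitor and -100% = no enzyme wells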
#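 Fluorescence-quenching assay: 15 nM Sfp-PPTase preincubated 15 min at room temperature with compound, then 5 uM rhodamine-CoA and 12.5 uM BHQ-2-labelled YbbR peptide added. Fluorescence (ex 525/em 598 nm) read at start and after 30 min; difference gives rate.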
# Tau fluor counter – counter-screen for tau fibril formation inhibitors. AID 1463. Potency, µM (titrated, usually from 57.7 µM), without a hit: top-dose activity change, negative = decrease. 280,000 compounds, 0.93% hits. tau K18 P301L Alexa594 fluorescence, heparin fibrillization; note: nearly all actives have a fitted effect of over 55% in size
#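 Human tau K18 P301L (15 uM unlabeled, 0.24 uM Alexa 594-labeled) in 100 mM sodium acetate pH 7 with 20 uM heparin, 6 hr at 37 C. ThT 30 uM added, 1 hr ambient; Alexa 594 FP and total fluorescence read at 555/632 nm.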
# Tau fibril ThT – tau fibrillization inhibition (ThT binding). P10636. recombinant tau K18 P301L (four-repeat tau fragment), heparin-induced fibrillization, ThT fluorescence. Potency, µM (titrated, usually from 57.4 µM), for the others: at the highest dose activity, negative = inhibition, actives largely listed as inhibitors. 270,000 compounds, 2.1% hits. AID 1460; note: nearly all actives have a fitted effect of over 55% in size
#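 Heparin-induced fibrillization of the P301L-mutant K18 repeat-domain fragment of human tau was followed by ThT binding in quantitative high-throughput format.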
# VDR inhibitor – blocks the human vitamin D receptor; P11473; VDR-SRC2-3 peptide fluorescence polarization, 2 h; Potency, µM, for the others: max response, negative = inhibition, usual class: inhibitors; 400,000 compounds, 0.93% hits; AID 504847
# Target sequence (P11473 whole entry, looked up): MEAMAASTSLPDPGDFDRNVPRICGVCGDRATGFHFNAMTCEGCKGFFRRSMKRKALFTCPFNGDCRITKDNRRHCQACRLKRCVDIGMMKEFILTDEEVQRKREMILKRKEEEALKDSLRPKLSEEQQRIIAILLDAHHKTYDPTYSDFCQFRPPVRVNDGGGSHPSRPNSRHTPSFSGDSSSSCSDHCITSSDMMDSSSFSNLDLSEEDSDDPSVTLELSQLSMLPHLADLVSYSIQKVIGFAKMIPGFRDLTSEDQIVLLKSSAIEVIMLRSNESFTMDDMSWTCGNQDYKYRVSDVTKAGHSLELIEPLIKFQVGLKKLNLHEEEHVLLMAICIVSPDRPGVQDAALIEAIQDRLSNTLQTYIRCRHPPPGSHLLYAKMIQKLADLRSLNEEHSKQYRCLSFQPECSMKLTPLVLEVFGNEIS
#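 Fluorescence polarization assay of small-molecule disruption of VDR binding to coregulator peptide SRC2-3. Compounds and controls pin-transferred, then read after 2 h incubation at ambient room temperature.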
# PLK1 PBD block – inhibitors of human PLK1 polo-box domain binding. P53350. Plk1 PBD binding of FITC phosphopeptide, fluorescence polarization. Potency, µM, without a hit: max response, negative = inhibition, actives largely listed as inhibitors. 360,000 compounds, 2.8% hits. AID 720504; note: series mostly up to about 57 µM; nearly all actives have a fitted effect of over 65% in size
# TbPYK inh – confirmation of Trypanosoma brucei pyruvate kinase inhibitors. 890 compounds, 67% hits. Potency, µM (series often up to 76.9 µM), inactives show top-dose activity change, negative = inhibition, actives largely listed as inhibitors. shares compounds with PLK1 PBD block. recombinant TbPYK, Kinase-Glo ATP luminescence. AID 720569; note: nearly all actives have a fitted effect of over 70% in size
# TbPYK ADP-Glo – TbPYK inhibition, orthogonal confirmation; shares compounds with PLK1 PBD block; recombinant TbPYK, ADP-Glo luminescence, 60 min; Potency, µM (highest dose often 76.9 µM), for inactives: at the top dose activity change, negative = inhibition, hits mostly inhibitors; 890 compounds, 62% hits; AID 720584; note: nearly all actives have a fitted effect of over 75% in size
# Starred values were filed as active, the others as inactive; ? = inconclusive; · = no result given; [ ] = remark or other dose. Compounds with a hit are over-represented: about 6% of the library has one in this group of screens. Calls come from the whole dose curve; as a rule, active = well fitted curve in the direction sought with a large enough effect; inconclusive = small, poorly fitted or top-dose-only effect, or another doubt; inactive = no such curve, though single readings can be large; an effect the other way counts as inactive or inconclusive. Unless noted, % is set by controls: 0 for no effect and ±100 for the full control effect; potency is the fitted concentration of half-maximal effect.
SMILES,Tau FP inhib,Sfp inh,Tau fluor counter,Tau fibril ThT,VDR inhibitor,PLK1 PBD block,TbPYK inh,TbPYK ADP-Glo
C=C1C(=O)C23CCC4C(C)(C(=O)OC)CCCC4(C)C2CCC1(O)C3 (stereo not given),·,·,·,·,?,?,10µM*,14.1µM*
CCSc1ncc(Cl)c(C(=O)Nc2nc3ccc(OC)cc3s2)n1,-11.1%,·,-15.9%,-16.4%,16.3%,·,·,·
CC(C)(C)c1ccc(C(=O)Nc2sc3c(c2C#N)CCC(C(C)(C)C)C3)cc1 (stereo not given),-6.5%,·,-3.2%,-3.6%,-3.8%,·,·,·
COC(=O)c1ccc(C2Nc3ccc(/C(C)=N/NC(=O)C(OC)c4ccccc4)cc3C3C=CCC32)cc1 (stereo not given),-5.6%,?,-24.5%,?,-27.7%,-15.9%,?,?
CCOC(=O)CCSc1nc(N2CCOCC2)c2c(c1C#N)CC(C)(C)OC2,·,-1.5%,·,·,-7.9%,-10.4%,11.2µM*,11.2µM*
O=C(NCCc1ccc(Cl)cc1)C1CCCN1C(=O)Nc1ccc(F)cc1 (stereo not given),·,6.7%,·,·,3.7%,-1.0%,·,·
C[C@H](CO)N1C[C@H](C)[C@@H](CN(C)C(=O)NC2CCCCC2)Oc2ccc(NS(C)(=O)=O)cc2C1=O,·,·,·,·,12.5%,-6.5%,·,·
COc1cccc(CNC(=O)[C@@H]2CCCN2C(=O)OC(C)(C)C)c1,·,·,·,·,·,-8.0%,·,·
CCN(CC)c1ccc(/C=C(\C#N)C(=O)c2ccc(Br)cc2)cc1,-9.3%,-9.5%,?,?,-18.7%,-67.5%,·,·
Cc1ccc(S(=O)(=O)N2CCN(S(=O)(=O)c3ccc4c(c3)OCCCO4)CC2)cc1,·,·,·,·,1.2%,·,·,·
Oc1ccc(/C=N/Nc2nccnc2Cl)c(O)c1,9.7%,13.8%,-28.0%,?,-14.9%,0.6%,?,2.6%
CC(C)C[C@H](NC(=O)[C@@H](Cc1c[nH]c2ccccc12)NC(=O)[C@H](Cc1ccc(O)cc1)NC(=O)[C@H](CO)NC(=O)[C@H](Cc1c[nH]c2ccccc12)NC(=O)[C@H](Cc1cnc[nH]1)NC(=O)[C@@H]1CCC(=O)N1)C(=O)N[C@@H](CCCN=C(N)N)C(=O)N1CCC[C@H]1C(=O)NCC(N)=O,·,11.3%,·,·,14.7%,·,·,·
Cc1ccc(S(=O)(=O)N[C@@H](CCc2ccccc2)CC(=O)C(C)(C)C)cc1,-1.1%[11.6 µM],23.2%,-16.7%[11.6 µM],-5.0%[11.5 µM],·,·,·,·
O=C1/C(=C/c2cccnc2)SC(=S)N1NS(=O)(=O)c1ccccc1,·,-1.7%,·,·,-20.4%,-10.4%,·,·
Cc1cccc(N2C(=O)C=CC2=O)c1,·,·,·,·,50.1µM*,29.9µM*,?,?
Cc1nc(CC(=O)c2ccc(O)cc2O)cs1,-2.8%,22.8%,-8.9%,-11.5%,2.8%,0.6%,·,·
N#Cc1ccccc1-c1ccc2ncnc(NCCN3CCOCC3)c2c1,·,37.4%,·,·,-18.7%,·,·,·
Cc1ccc(/C=C2/NC(=O)N(Cc3ccccc3)C2=O)o1,?,?,-21.0%,31.6µM*,89.1µM*,33.7%,15.8µM*,31.6µM*
CCN(CC)CCC12CC(C)OC1=Nc1ccccc1NC2=O (stereo not given),·,·,·,·,·,-0.7%,·,·
O=C(NCc1ccccn1)c1cc(-c2ccccc2)nc2ccccc12,-2.1%,5.6%,-0.1%,-3.0%,3.8%,-2.9%,·,·
Cc1ccc(-n2c(SCC(=O)Nc3ccc4c(c3)OCO4)nnc2-c2cccs2)cc1,-3.6%,-10.3%,-12.8%,1.8%,-7.9%,-4.9%,1.78µM*,4.47µM*
CCOC(=O)c1ccc(/[N+]([O-])=C/c2ccccc2)cc1,·,·,·,·,?,21.2µM*,-26.2%,-10.7%
Nc1nc2ccc([N+](=O)[O-])c(N)c2s1,?,89.1µM*,?,11.2µM*,-14.3%,10.6µM*,?,31.6µM*
COc1ccc(OC)c(S(=O)(=O)Nc2cc3c(cc2N2CCCC2)n(C)c(=O)c(=O)n3C)c1,·,-4.5%,·,·,?,21.2µM*,-21.4%,?
CC(=O)Nc1ccc(-c2ccnc3c2CC(C(=O)NCc2ccccc2)O3)cc1 (stereo not given),·,·,·,·,·,-8.4%,·,·
SMILES,Tau FP inhib,Sfp inh,Tau fluor counter,Tau fibril ThT,VDR inhibitor,PLK1 PBD block,TbPYK inh,TbPYK ADP-Glo
Cn1c(=O)[nH]c(=O)c2c1nc(Br)n2CCCc1ccccc1,-6.3%,22.3%,5.5%,3.0%,·,·,·,·
Cc1ccc(NC(=O)CSCC(=O)Nc2nnc(C)s2)cc1,·,·,·,·,-20.9%,-10.7%,·,·
Cc1ccc(NS(=O)(=O)c2ccc(C)c(NC(=S)NCCN3CCOCC3)c2)c(C)c1,·,·,·,·,12.5%,?,·,·
N/C(=N/OC(=O)c1ccccc1Cl)c1nonc1N,-1.0%,-11.4%,-6.0%,-0.7%,-5.0%,-3.6%,25.1µM*,6.1%
COc1ccc(-c2noc(C(C)n3nc(C)c([N+](=O)[O-])c3C)n2)cc1OC (stereo not given),-1.8%,-10.2%,-27.0%,-17.5%,15.5%,-2.5%,·,·
COc1ccc(C(=O)N/N=C/c2ccc(N3CCOCC3)o2)cc1OC,-0.3%,3.55µM*,-10.1%,?,?,-13.7%,-6.7%,?
O=C1C=CC(=O)N1c1ccc(Nc2ccccc2)cc1,·,·,·,·,?,23.8µM*,?,?
NC(=O)CSc1nnc(CNc2ccc(F)cc2)n1CC1CCCO1 (stereo not given),4.5%,-2.8%,8.5%,2.3%,9.2%,-13.6%,·,·
COc1cccc(/C=C2\C(=O)C(=O)c3ccccc32)c1,2.2%,-16.4%,-24.7%,12.6µM*,89.1µM*,0.794µM*,31.6µM*,?
Oc1ccc(N2CCN(Cc3nc4ccccc4[nH]3)CC2)cc1,·,56.2µM*,·,·,3.1%,-6.6%,17.8µM*,28.2µM*
O=C(CCc1nc2ccccc2[nH]1)N1CCN(C(=O)c2ccco2)CC1,-1.5%,6.2%,-9.0%,-9.9%,-0.6%,-1.7%,·,·
O=C(Nc1cccnc1Cl)c1cc2ccccc2o1,·,1.5%,·,·,-0.7%,0.8%,·,·
Cc1ccc(S(=O)(=O)N(C)C[C@H]2OCCCC[C@@H](C)Oc3ccc(N(C)C)cc3C(=O)N([C@H](C)CO)C[C@@H]2C)cc1,·,·,·,·,·,-9.0%,7.08µM*,7.94µM*
CC(C)n1c(=O)[nH][nH]c1=S,?,8.91µM*,-26.1%,28.2µM*,50.1µM*,10.6µM*,1µM*,2.51µM*
CCN1C(=O)NC(c2ccccc2)C1=O (stereo not given),·,·,·,·,-4.5%,-6.6%,·,·
O=C(COc1cccc(C(F)(F)F)c1)N1CCN(c2ccc(O)cc2)CC1,7.1%,28.2µM*,-23.0%,?,8.2%,-2.5%,8.91µM*,?
COc1cccc2c1C(=O)c1ccc3ccccc3c1C2=O,?,-5.7%,?,?,-2.7%,-16.4%,·,·
